{
  "source": "paper PMC12820563",
  "about": "“FoxP3 forms a head-to-head dimer in vivo and stabilizes its multimerization on adjacent microsatellites”",
  "note": "In all, about 16,000 sequences were measured (“rpm ratio (pull-down/input)”: median about 0.94, highest 2% from about 1.7 on). Shown is part of a subset that was picked to be rich in the highest values.",
  "data": [
    {"biological_target": "T1, MBP-FoxP1dN (Mus musculus, UniProt P58462 326-579)", "T1 sequence": "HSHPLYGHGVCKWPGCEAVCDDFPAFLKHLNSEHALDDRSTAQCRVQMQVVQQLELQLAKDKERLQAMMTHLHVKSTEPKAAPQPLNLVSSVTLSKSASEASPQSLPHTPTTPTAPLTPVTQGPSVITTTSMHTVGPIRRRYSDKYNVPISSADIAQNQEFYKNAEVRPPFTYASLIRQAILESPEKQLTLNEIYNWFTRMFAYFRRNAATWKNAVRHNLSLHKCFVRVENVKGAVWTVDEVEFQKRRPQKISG", "test": "PD-seq (MBP pull-down with sequencing); 20 mM Tris-HCl pH 7.5, 100 mM NaCl, 1.5 mM MgCl2, 0.4 uM protein, 0.1 uM dsDNA library, 30 min, room temperature, amylose pull-down; high values mean tight binding", "conditions": "protein: recombinant; tags: His6-MBP; chain copies: 2; dsDNA, one strand shown", "procedure,_shortened": "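In Tris pH 7.5 buffer with NaCl and MgCl2, 0.4 µM His6-MBP-tagged mouse FoxP3 or FoxP1 fragment lacking the N-terminus, from E. coli, met 0.1 µM Klenow-filled double-stranded degenerate DNA library for 30 min at room temperature. Three washes on amylose resin followed capture of the complexes, then proteinase K release of DNA, PCR barcoding and Illumina sequencing. Binding is taken as pooled-replicate reads-per-million enrichment of pull-down relative to input.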", "values": [
      {"sequence": "GATGATTGTTCTCCCAGCTGATGAATTTGCATCTTCGAGTAAACAAATTTTCCTAATCTTTCTGTTCAAGCGCCATCTAC", "binding signal": "1.89 RPM ratio (pull-down/input)"},
      {"sequence": "GATGATTGTTCTCCCAGCTGATGAATTACAAAAATCGAGTAAACAAATTTTCCTAATCTTTCTGTTCAAGCGCCATCTAC", "binding signal": "1.59 RPM ratio (pull-down/input)"},
      {"sequence": "GATGATTGTTCTCCCAGCTGATGAATTATCTGATTCGAGTAAACAAATTTTCCTAATCTTTCTGTTCAAGCGCCATCTAC", "binding signal": "0.984 RPM ratio (pull-down/input)"},
      {"sequence": "GATGATTGTTCTCCCAGCTGATGAATTGCTCGACTCGAGTAAACAAATTTTCCTAATCTTTCTGTTCAAGCGCCATCTAC", "binding signal": "0.946 RPM ratio (pull-down/input)"},
      {"sequence": "GATGATTGTTCTCCCAGCTGATGAATTATCGGTATCGAGTAAACAAATTTTCCTAATCTTTCTGTTCAAGCGCCATCTAC", "binding signal": "1.02 RPM ratio (pull-down/input)"},
      {"sequence": "GATGATTGTTCTCCCAGCTGATGAATTACCGTGCTCGAGTAAACAAATTTTCCTAATCTTTCTGTTCAAGCGCCATCTAC", "binding signal": "0.964 RPM ratio (pull-down/input)"},
      {"sequence": "GATGATTGTTCTCCCAGCTGATGAATTTGAGTGATCGAGTAAACAAATTTTCCTAATCTTTCTGTTCAAGCGCCATCTAC", "binding signal": "0.906 RPM ratio (pull-down/input)"},
      {"sequence": "GATGATTGTTCTCCCAGCTGATGAATTGTTTAGATCGAGTAAACAAATTTTCCTAATCTTTCTGTTCAAGCGCCATCTAC", "binding signal": "2.19 RPM ratio (pull-down/input)"},
      {"sequence": "GATGATTGTTCTCCCAGCTGATGAATTTGGGCCATCGAGTAAACAAATTTTCCTAATCTTTCTGTTCAAGCGCCATCTAC", "binding signal": "0.878 RPM ratio (pull-down/input)"},
      {"sequence": "GATGATTGTTCTCCCAGCTGATGAATTTATTTGGTCGAGTAAACAAATTTTCCTAATCTTTCTGTTCAAGCGCCATCTAC", "binding signal": "1.59 RPM ratio (pull-down/input)"},
      {"sequence": "GATGATTGTTCTCCCAGCTGATGAATTGTTGACATCGAGTAAACAAATTTTCCTAATCTTTCTGTTCAAGCGCCATCTAC", "binding signal": "2.54 RPM ratio (pull-down/input)"},
      {"sequence": "GATGATTGTTCTCCCAGCTGATGAATTCATGCATTCGAGTAAACAAATTTTCCTAATCTTTCTGTTCAAGCGCCATCTAC", "binding signal": "1.29 RPM ratio (pull-down/input)"},
      {"sequence": "GATGATTGTTCTCCCAGCTGATGAATTCTGCCCGTCGAGTAAACAAATTTTCCTAATCTTTCTGTTCAAGCGCCATCTAC", "binding signal": "0.815 RPM ratio (pull-down/input)"},
      {"sequence": "GATGATTGTTCTCCCAGCTGATGAATTTGTTGTATCGAGTAAACAAATTTTCCTAATCTTTCTGTTCAAGCGCCATCTAC", "binding signal": "2.21 RPM ratio (pull-down/input)"},
      {"sequence": "GATGATTGTTCTCCCAGCTGATGAATTAAGGACATCGAGTAAACAAATTTTCCTAATCTTTCTGTTCAAGCGCCATCTAC", "binding signal": "1.06 RPM ratio (pull-down/input)"},
      {"sequence": "GATGATTGTTCTCCCAGCTGATGAATTATCCGCATCGAGTAAACAAATTTTCCTAATCTTTCTGTTCAAGCGCCATCTAC", "binding signal": "1.15 RPM ratio (pull-down/input)"},
      {"sequence": "GATGATTGTTCTCCCAGCTGATGAATTTTTCTTGTCGAGTAAACAAATTTTCCTAATCTTTCTGTTCAAGCGCCATCTAC", "binding signal": "1.1 RPM ratio (pull-down/input)"},
      {"sequence": "GATGATTGTTCTCCCAGCTGATGAATTAACAAGGTCGAGTAAACAAATTTTCCTAATCTTTCTGTTCAAGCGCCATCTAC", "binding signal": "1 RPM ratio (pull-down/input)"},
      {"sequence": "GATGATTGTTCTCCCAGCTGATGAATTTTACGGATCGAGTAAACAAATTTTCCTAATCTTTCTGTTCAAGCGCCATCTAC", "binding signal": "0.879 RPM ratio (pull-down/input)"},
      {"sequence": "GATGATTGTTCTCCCAGCTGATGAATTAGTCCTCTCGAGTAAACAAATTTTCCTAATCTTTCTGTTCAAGCGCCATCTAC", "binding signal": "0.936 RPM ratio (pull-down/input)"},
      {"sequence": "GATGATTGTTCTCCCAGCTGATGAATTATTGCTATCGAGTAAACAAATTTTCCTAATCTTTCTGTTCAAGCGCCATCTAC", "binding signal": "1.3 RPM ratio (pull-down/input)"},
      {"sequence": "GATGATTGTTCTCCCAGCTGATGAATTGTTGTTCTCGAGTAAACAAATTTTCCTAATCTTTCTGTTCAAGCGCCATCTAC", "binding signal": "2.58 RPM ratio (pull-down/input)"},
      {"sequence": "GATGATTGTTCTCCCAGCTGATGAATTGTATCTGTCGAGTAAACAAATTTTCCTAATCTTTCTGTTCAAGCGCCATCTAC", "binding signal": "1.08 RPM ratio (pull-down/input)"},
      {"sequence": "GATGATTGTTCTCCCAGCTGATGAATTTAGGTACTCGAGTAAACAAATTTTCCTAATCTTTCTGTTCAAGCGCCATCTAC", "binding signal": "0.947 RPM ratio (pull-down/input)"},
      {"sequence": "GATGATTGTTCTCCCAGCTGATGAATTTTGCTCCTCGAGTAAACAAATTTTCCTAATCTTTCTGTTCAAGCGCCATCTAC", "binding signal": "0.907 RPM ratio (pull-down/input)"},
      {"sequence": "GATGATTGTTCTCCCAGCTGATGAATTTGTTCTTTCGAGTAAACAAATTTTCCTAATCTTTCTGTTCAAGCGCCATCTAC", "binding signal": "1.3 RPM ratio (pull-down/input)"},
      {"sequence": "GATGATTGTTCTCCCAGCTGATGAATTATATATTTCGAGTAAACAAATTTTCCTAATCTTTCTGTTCAAGCGCCATCTAC", "binding signal": "1.06 RPM ratio (pull-down/input)"},
      {"sequence": "GATGATTGTTCTCCCAGCTGATGAATTGTTATTATCGAGTAAACAAATTTTCCTAATCTTTCTGTTCAAGCGCCATCTAC", "binding signal": "3.14 RPM ratio (pull-down/input)"},
      {"sequence": "GATGATTGTTCTCCCAGCTGATGAATTGTTGTAATCGAGTAAACAAATTTTCCTAATCTTTCTGTTCAAGCGCCATCTAC", "binding signal": "1.96 RPM ratio (pull-down/input)"},
      {"sequence": "GATGATTGTTCTCCCAGCTGATGAATTTAAAACATCGAGTAAACAAATTTTCCTAATCTTTCTGTTCAAGCGCCATCTAC", "binding signal": "1.37 RPM ratio (pull-down/input)"},
      {"sequence": "GATGATTGTTCTCCCAGCTGATGAATTAATTGTATCGAGTAAACAAATTTTCCTAATCTTTCTGTTCAAGCGCCATCTAC", "binding signal": "1.44 RPM ratio (pull-down/input)"},
      {"sequence": "GATGATTGTTCTCCCAGCTGATGAATTTTTTGCATCGAGTAAACAAATTTTCCTAATCTTTCTGTTCAAGCGCCATCTAC", "binding signal": "1.45 RPM ratio (pull-down/input)"},
      {"sequence": "GATGATTGTTCTCCCAGCTGATGAATTTTATACGTCGAGTAAACAAATTTTCCTAATCTTTCTGTTCAAGCGCCATCTAC", "binding signal": "0.957 RPM ratio (pull-down/input)"}
    ]}
  ]
}
